A selection: hits, their analogues and other compounds. The true share with any hit is near 0.63%.
FXIa inh mix – inhibitors of human coagulation factor XIa, pooled mixtures | P03951 | purified FXIa, fluorogenic substrate | inhibition, % at 5 µM | hit rate 0.19% among 62,000 | AID 680;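 also: each value is inhibition by a whole ten-compound pool holding the compound; 0% = enzyme with no mixture and 100% = wells lacking enzyme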
FXIIa mix inh – inhibitors of human coagulation factor XIIa, pooled mixtures; hit rate 0.2% among 62,000; inhibition, % at 5 µM; P00748; purified FXIIa, fluorogenic substrate;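 also: 0% = enzyme without compound and 100% = no enzyme blank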
LYP inh 2 – blocks human PTPN22 phosphatase activity; hit rate 0.21% among 96,000; recombinant LYP catalytic domain, DiFMUP fluorescence; inhibition, % at 2 µM; Q9Y2R2;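 active = inhibition at 2 µM at or above a set limit, the screen mean plus 3 SD, cut at about 24% in these data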;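 also: 0% = DMSO with enzyme and 100% = enzyme fully blocked by orthovanadate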
DUSP1 inh – inhibitors of human MKP-1 phosphatase; AID 374; hit rate 0.15% among 65,000; P28562; inhibition, %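 (compounds tested at a single concentration somewhere between 10 and 100 µM)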; recombinant MKP-1, OMFP hydrolysis fluorescence;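 active = inhibition above about 50%, limit read from the data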;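 also: 0% = DMSO max control wells and 100% = wells with enzyme stopped by NaOH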
PTPN22 act – activators of human LYP (PTPN22) phosphatase. AID 697. Q9Y2R2. activation, % at 2 µM. hit rate 0.11% among 96,000. recombinant LYP, DiFMUP fluorescence; 0 = plate median, 100 = signal doubled;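 active = activation at 2 µM above a set limit, the mean plus 5 SD, cut at about 37% in these data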
Cdc25B block – human M-phase inducer phosphatase 2 inhibition; recombinant Cdc25B, OMFP fluorescence Ex485/Em525; inhibition, %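 (compounds tested at 10 µM final in the well)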; hit rate 0.1% among 65,000; in the data active = inhibition above about 50%
Target sequence (P30305 whole entry, looked up): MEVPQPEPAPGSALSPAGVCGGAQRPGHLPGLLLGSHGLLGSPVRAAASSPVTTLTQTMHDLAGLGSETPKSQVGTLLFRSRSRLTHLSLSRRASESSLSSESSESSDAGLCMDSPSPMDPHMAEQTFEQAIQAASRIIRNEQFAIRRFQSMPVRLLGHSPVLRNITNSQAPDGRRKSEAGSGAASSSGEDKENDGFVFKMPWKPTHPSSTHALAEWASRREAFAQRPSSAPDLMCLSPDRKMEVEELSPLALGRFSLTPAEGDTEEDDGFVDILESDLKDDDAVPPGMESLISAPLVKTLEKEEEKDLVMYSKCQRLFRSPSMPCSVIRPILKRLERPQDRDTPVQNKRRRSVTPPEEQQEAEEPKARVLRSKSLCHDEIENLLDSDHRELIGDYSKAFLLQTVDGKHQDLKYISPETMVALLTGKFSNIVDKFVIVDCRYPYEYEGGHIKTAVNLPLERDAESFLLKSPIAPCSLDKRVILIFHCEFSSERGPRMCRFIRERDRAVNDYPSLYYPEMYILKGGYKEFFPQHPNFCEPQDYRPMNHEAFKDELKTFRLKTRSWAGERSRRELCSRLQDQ
* = called active by the depositor; . = not tested or not shown. Rule as the data show it, unless noted: active = inhibition above about 20% (passing the limit was not always enough); inactive = the rest.

SMILES	FXIa inh mix	FXIIa mix inh	LYP inh 2	DUSP1 inh	PTPN22 act	Cdc25B block
CCn1c(N)c(C(=O)NCC2CCCO2)sc1=S (stereo unspecified)	2	7	-6	-9	4	2
Nc1nnnn1/N=C/c1ccccc1OCc1ccccc1	6	-17	-8	-1	6	-2
Nn1cnnc1N/N=C/c1cc(Br)cc(Br)c1O	.	.	28*	.	-24	.
Cc1cccn2c(=O)c3cc(C(=O)Nc4ccc(N(C)C)cc4)n(C)c3nc12	-9	-1	.	13	.	5
CCOc1ccc2nc(NC(=O)CN3CCC(n4nnc5cc(F)ccc54)CC3)sc2c1	4	31*	5	29	-5	-4
CCOC(=O)c1ccc(S(=O)(=O)Nc2ccc3cn[nH]c3c2)cc1	.	.	6	.	-9	.
CCOc1ccc(C2C=C(c3ccc(C)cc3)Nc3ncnn32)cc1 (stereo unspecified)	23*	-18	-5	-8	2	7
CN(C(=O)CSc1nnc(Nc2ccccc2)s1)c1c(N)n(Cc2ccccc2)c(=O)[nH]c1=O	.	.	7	.	-5	.
Cc1ccc(CSC2=Nc3ccccc3C3=NC(CC(=O)NCc4ccco4)C(=O)N23)cc1 (stereo unspecified)	1	-13	24*	44	-20	27
CCN(CC)C(=O)c1cc2c(=O)n3cccc(C)c3nc2n1C	2	5	-5	15	3	74*
Cc1cccc(N2CCN(C(=O)CCn3c(=S)[nH]c4cc5c(cc4c3=O)OCO5)CC2C)c1 (stereo unspecified)	5	45*	4	36	-7	-4
O=C(NC1CC2CCC1C2)C1COc2ccccc2O1 (stereo unspecified)	10	-20	-5	11	0	-10
O=[N+]([O-])c1cc(/C=N\Nc2nccs2)ccc1O	.	.	40*	.	-38	.
C/C(=N\N=C\c1ccccc1)c1nnn(-c2nonc2N)c1C	.	.	11	.	-7	.
O=C(NCC1CCCO1)c1onc(CSc2ccc(Cl)cc2)c1C(=O)O (stereo unspecified)	.	.	-4	.	7	.
CCCCCCc1cc2cc(-c3nnc(-c4ccccc4OC)o3)c(=O)oc2cc1O	.	.	46*	.	-46	.
Cc1ccc(NC(=O)CN2C(=O)S/C(=C/c3ccc(-c4cc(C(=O)O)ccc4C)o3)C2=O)cc1C	.	.	35*	.	-33	.
Cc1nc(NC(=O)COC(=O)CCS(=O)(=O)c2ccccc2Cl)c(Cl)cc1Cl	.	.	-4	.	8	.
Cc1ccc2nc(NC(=S)NC(=O)c3cccs3)sc2c1	.	.	30*	.	-28	.
Cn1c(=O)oc2cc(S(=O)(=O)NCCC(=O)NC3CCCC3)ccc21	1	9	.	52*	.	-19
O=C(Nc1ccc(N2CCCCC2)c(Cl)c1)c1ccc2c(c1)OCCO2	.	.	36*	.	-34	.
CC1CCCCN1C(=O)Cn1cc(/C=C2/C(=O)Nc3ccccc32)c2ccccc21 (stereo unspecified)	.	.	-10	.	12	.
O=C(O)CCCNCc1ccccc1F	7	1	9	8	-11	-4
CC(C)(C)c1cc(C(=O)O)c(CN2CCCCC2)o1	7	4	-3	-16	1	79*
O=C(c1ccc2c(=O)n(C3CCCC3)c(=S)[nH]c2c1)N1CCN(C2CCCCC2)CC1	-9	6	-2	52*	0	-2
SMILES	FXIa inh mix	FXIIa mix inh	LYP inh 2	DUSP1 inh	PTPN22 act	Cdc25B block
COc1cccc(N2CCN(C3CC(=O)N(c4cccc(Cl)c4)C3=O)CC2)c1 (stereo unspecified)	.	.	.	-16	.	92*
Nc1cc(N)nc(SCC(=O)Nc2ccccc2)n1	.	.	-1	.	1	.
Cc1ccc(CN2CCN(CC(=O)N3CCC(C(N)=O)CC3)C2=O)cc1	5	9	-6	-1	3	70*
CCOc1nnnc2c1sc1nc(N3CCOCC3)c3c(c12)CCCC3	.	.	-4	.	3	.
[O-]/[N+](=C\c1ccncc1)c1ccc(Br)cc1	7	3	.	57*	.	-21
CCCCCCc1cc2cc(-c3nnc(-c4ccccc4O)o3)c(=O)oc2cc1O	.	.	.	25	.	13
CC(=O)N1c2c(cc(Br)cc2S(=O)(=O)NCc2ccc3c(c2)OCO3)CC1C (stereo unspecified)	5	6	.	-4	.	-8
O=C(Nc1ccc2oc(-c3cccc4ccccc34)nc2c1)c1ncn[nH]1	.	.	52*	.	-54	.
CC(=O)NC(C)C12CC3CC(CC(C(=O)O)(C3)C1)C2 (stereo unspecified)	8	15	1	-7	-4	4
